The values below come from PubChem BioAssay.

Broadly, the viability is a read-out of living cells in per cent, often relative to untreated cells.

The nature of test [1]: viability loss with induced miR-34 in A549 – imaging, A549 dox-inducible miR-34, nuclei and caspase counts, primary screen (AID 1347080). The settings on record: A549 miR-34 inducible, Hoechst nuclei count, 48 h.
A short description of test [2]: MELAS cybrid and Rieske KO viability enhancers – cell-based, MELAS cybrids, Rieske KO mouse fibroblasts, CellTiter-Glo, primary screen (AID 1508586;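 active = mean z-score across replicates of 1.96 or higher in either the MELAS or the Rieske mutant cell line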;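 also: z relative to plate mean and SD of compound and empty wells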). The settings on record: low glucose.
Test [3] can be described thus: galactose survival enhancers in mitochondrial complex I cybrids – cell-based, galactose medium, ATP luminescence, primary screen (AID 1645843;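 active = z-score of at least 1.8 in each of two replicates, scored against plate mean and spread of sample wells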;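 also: positive z means more ATP and so rescue of galactose-driven cybrid death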). The settings on record: complex I mutant cybrid cells, 72 h, stronger effect = higher value.
The nature of test [4]: P. berghei load reduction in hepatocytes – cell-based, HepG2, luciferase luminescence, HepG2 viability, primary screen (AID 624349; in the data active = parasite load remaining mostly below about 12%, no sharp cut-off; inactive = mostly above about 10%;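 also: 100% = mean of DMSO negative control wells on the same plate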). The settings on record: P. berghei liver stage in HepG2, luciferase luminescence, concentration not given here; parasite load remaining: stronger effect = lower value; viability: measured here: HepG2 viability without parasites.
Setting [5] is: stronger effect = lower value, cell number ratio, induced over uninduced.
Setting [6] is: measured here: relative caspase fold change +Dox/-Dox.
Setting [7] is: measured here: total cells with miR-34 induction, stronger effect = lower value.
[8] abbreviates: measured here: total cells without miR-34 induction.
Setting [9] is: MELAS cybrid survival, CellTiter-Glo 48 h, stronger effect = higher value.
The mark [10] stands for this setting: Rieske KO mouse fibroblast survival, CellTiter-Glo 72 h.

SMILES strings stand for the structures. Calls of active or inactive are those of the source.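 The calls were made as follows, unless noted: active = compounds whose cell count with miR-34 switched on is under 0.7 times the count with it off; inactive = the rest.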

With `CCCN1CCO[C@@H]2c3cc(O)ccc3OC[C@@H]21`, the fold change in test [1] (setting [5]) is 0.947 (inactive); in test [1] (setting [6]), 0.482. In addition, the cell count in test [1] (setting [7]) worked out at 8140; in test [1] (setting [8]) it was 8590. The z-score was 0.111 (inactive) in test [2] (setting [9]) and 0.146 in test [2] (setting [10]).
`CN1C2CCC1CC(=O)C2`: the figures for the fold change in test [1] (setting [5]) and in test [1] (setting [6]) were 0.86 (inactive) and 0.54, respectively. The cell count in test [1] (setting [7]) came out at 8780; in test [1] (setting [8]), 10200. Also, the z-score was 0.543 (inactive) in test [2] (setting [9]), -0.508 in test [2] (setting [10]) and 0.545 (inactive) in test [3].
In the case of `C=CC(C)(C)c1cc2cc3c(cc2oc1=O)OC(C(C)(C)O)C3` (configuration not stated), the fold change in test [1] (setting [5]) is 0.846 (inactive); in test [1] (setting [6]), 0.587. Further, the cell count in test [1] (setting [7]) stood at 5210; in test [1] (setting [8]), 6170. Further, the z-score was -1.27 (inactive) in test [2] (setting [9]), 0.752 in test [2] (setting [10]) and -2.66 (inactive) in test [3].
`COC1CCC(OC2C[C@H]([C@]3(C)CC[C@]4(CC(O)C(C)[C@@H](C(C)C=C(C)C(=O)C(C)CC(C)C(=O)O)O4)O3)O[C@]3(O[C@@H]([C@H]4O[C@@](O)(CO)C(C)CC4C)CC3C)C2C)OC1C` (some centres not stated): the fold change in test [1] (setting [5]) is 0.953 (inactive); in test [1] (setting [6]), 1.13. Moreover, the results for the cell count in test [1] (setting [7]) and in test [1] (setting [8]) were 874 and 918, respectively. The z-score in test [2] (setting [9]) is 0.291 (inactive); in test [2] (setting [10]), -2.77.
Take `CC(=O)Nc1ccc(Cc2ccc(NC(C)=O)cc2)cc1`: the fold change is 0.888 (inactive) in test [1] (stronger effect = lower value) and 0.668 in test [1] (setting [6]). Besides, the values for the cell count in test [1] (setting [7]) and in test [1] (setting [8]) were 8350 and 9400, respectively. Also, the results for the z-score in test [2] (setting [9]) and in test [2] (setting [10]) were -0.423 (inactive) and 0.257, respectively.
In the case of `C1CCN(C2CCNCC2)CC1`, the fold change is 0.919 (inactive) in test [1] (setting [5]) and 0.5 in test [1] (setting [6]). Besides, the cell count came to 8270 in test [1] (setting [7]) and 9000 in test [1] (setting [8]). Moreover, the z-score was -1.03 (inactive) in test [2] (setting [9]), 0.0453 in test [2] (setting [10]) and 0.44 (inactive) in test [3].
As to `CCN1C[C@]2(OC(=O)c3ccccc3NC(C)=O)CCC(OC)[C@]34C1C(C[C@H]23)[C@@]1(O)CC(OC)[C@H]2C[C@H]4[C@]1(O)C2OC` (some centres not stated), the fold change in test [1] (stronger effect = lower value) was 0.952 (inactive); in test [1] (setting [6]), 0.833. Also, the cell count in test [1] (setting [7]) stood at 7310; in test [1] (setting [8]) it was 7680. Moreover, the z-score in test [2] (setting [9]) is -0.466 (inactive); in test [2] (setting [10]), -0.118.
In the case of `CC(C)(c1ccccc1)c1ccc(O)cc1`, the fold change in test [1] (stronger effect = lower value) is 0.897 (inactive); in test [1] (setting [6]) it was 0.637. The cell count came to 8850 in test [1] (setting [7]) and 9870 in test [1] (setting [8]). In addition, the z-score was 0.409 (inactive) in test [2] (setting [9]), -0.32 in test [2] (setting [10]) and 0.62 (inactive) in test [3].
With `Cc1nc(-c2ccccn2)nc(NCCc2ccccc2)c1Cl`, the fold change in test [1] (stronger effect = lower value) was 0.975 (inactive); in test [1] (setting [6]) it was 0.693. Further, the cell count came out at 3090 in test [1] (setting [7]) and 3170 in test [1] (setting [8]). The z-score is -0.0148 in test [2] (setting [9]), 3.58 in test [2] (setting [10]) and -2.29 (inactive) in test [3].
For the compound `Oc1ccc2c3c1O[C@H]1c4oc5ccccc5c4C[C@@]4(O)[C@@H](C2)N(CC2CC2)CC[C@]314`, the parasite load remaining in test [4] is 33.1% (inactive). For the same compound, the viability in test [4] worked out at 94%. Further, the fold change in test [1] (stronger effect = lower value) is 0.915 (inactive); in test [1] (setting [6]), 0.462. The cell count in test [1] (setting [7]) came to 9980; in test [1] (setting [8]), 10900. Besides, the z-score was -0.602 (inactive) in test [2] (setting [9]), 0.281 in test [2] (setting [10]) and -0.095 (inactive) in test [3].
With `C[C@]12CCC(=O)C(O)=C1CC[C@@H]1[C@H]2CC[C@]2(C)C(=O)CC[C@@H]12`, the fold change in test [1] (stronger effect = lower value) is 0.879 (inactive); in test [1] (setting [6]) it was 0.764. Moreover, the values for the cell count in test [1] (setting [7]) and in test [1] (setting [8]) were 8100 and 9210, respectively. The figures for the z-score in test [2] (setting [9]) and in test [2] (setting [10]) were -0.345 (inactive) and 0.332, respectively.
`CC1=C(C(=O)Nc2ccccc2)SCCO1`: the figures for the fold change in test [1] (stronger effect = lower value) and in test [1] (setting [6]) were 0.865 (inactive) and 0.79, respectively. The cell count in test [1] (setting [7]) came out at 8550; in test [1] (setting [8]), 9880. In addition, the z-score in test [2] (setting [9]) is 0.971 (inactive); in test [2] (setting [10]) it was -0.224; in test [3], -0.385 (inactive).
Turning to `Cc1ccc(C(C)Nc2ncnc3sccc23)cn1` (configuration not stated), the results for the fold change in test [1] (setting [5]) and in test [1] (setting [6]) were 0.921 (inactive) and 1.09, respectively. In addition, the figures for the cell count in test [1] (setting [7]) and in test [1] (setting [8]) were 5250 and 5700, respectively. In addition, the z-score was -0.723 (inactive) in test [2] (setting [9]), -0.439 in test [2] (setting [10]) and -0.4 (inactive) in test [3].
Regarding `CC1CC[C@@]2(OC1)O[C@H]1C[C@H]3[C@@H]4CC=C5CC(O[C@@H]6OC(CO)C(O[C@@H]7OC(C)C(O)C(O)C7O)C(O)C6O[C@@H]6OC(C)C(O)C(O)C6O)CC[C@]5(C)[C@@H]4CC[C@]3(C)[C@@H]1C2C` (some centres not stated), the fold change was 0.658 (active) in test [1] (setting [5]) and 1.39 in test [1] (setting [6]). For the same compound, the cell count in test [1] (setting [7]) is 1180; in test [1] (setting [8]), 1800. For the same compound, the figures for the z-score in test [2] (setting [9]) and in test [2] (setting [10]) were 2.01 (active) and -1.08, respectively.
As for `C=CCN1CC[C@]23c4c5ccc(O)c4O[C@H]2/C(=N/N=C2\CC[C@@]4(O)[C@H]6Cc7ccc(O)c8c7[C@@]4(CCN6CC=C)[C@H]2O8)CC[C@@]3(O)[C@H]1C5`, the parasite load remaining in test [4] is 8.58% (inactive). Also, the viability in test [4] was determined as 59%. In addition, the results for the fold change in test [1] (stronger effect = lower value) and in test [1] (setting [6]) were 0.791 (inactive) and 1.27, respectively. Besides, the cell count in test [1] (setting [7]) was 7760; in test [1] (setting [8]) it was 9820. Also, the z-score was -0.547 (inactive) in test [2] (setting [9]), -0.931 in test [2] (setting [10]) and -1.6 (inactive) in test [3].
For the compound `CC(C)(C)[C@@]1(O)C[C@@H]2OC(=O)C[C@@]23C(=O)O[C@H]2OC(=O)C(O)C213` (some centres not stated), the fold change in test [1] (setting [5]) was 0.894 (inactive); in test [1] (setting [6]), 1.49. The figures for the cell count in test [1] (setting [7]) and in test [1] (setting [8]) were 8490 and 9500, respectively. Moreover, the z-score in test [2] (setting [9]) is -0.286 (inactive); in test [2] (setting [10]) it was 0.895.
For the compound `O=C1CC[C@@]2(O)C3Cc4ccc(O)c5c4[C@@]2(CCN3CC2CC2)C1O5` (some centres not stated), the fold change in test [1] (stronger effect = lower value) is 0.922 (inactive); in test [1] (setting [6]) it was 4.62. In addition, the results for the cell count in test [1] (setting [7]) and in test [1] (setting [8]) were 8340 and 9040, respectively. Moreover, the z-score in test [2] (setting [9]) was 1.92 (inactive); in test [2] (setting [10]), -1.89.
With `Oc1ccc(C2(c3ccc(O)cc3)CCCCC2)cc1`, the fold change in test [1] (stronger effect = lower value) is 0.911 (inactive); in test [1] (setting [6]) it was 0.41. For the same compound, the cell count in test [1] (setting [7]) is 7610; in test [1] (setting [8]), 8350. Also, the z-score in test [2] (setting [9]) is -0.617 (inactive); in test [2] (setting [10]), -0.22; in test [3], -1.9 (inactive).
Consider `COCC1OC(=O)c2coc3c2[C@@]1(C)C1=C(C3=O)[C@@H]2CCC(=O)[C@@]2(C)CC1OC(C)=O` (some centres not stated), for which the fold change in test [1] (setting [5]) is 0.933 (inactive); in test [1] (setting [6]), 0.632. The cell count in test [1] (setting [7]) came to 3850; in test [1] (setting [8]), 4130. Moreover, the z-score in test [2] (setting [9]) is 3.45 (active); in test [2] (setting [10]), -0.534.
In the case of `C#C[C@@]1(O)C=C[C@H]2[C@@H]3CCC4=CC(=O)CC[C@@H]4[C@@H]3CC[C@@]21CC`, the fold change in test [1] (setting [5]) was 0.87 (inactive); in test [1] (setting [6]), 1.21. Further, the cell count in test [1] (setting [7]) was found to be 7070; in test [1] (setting [8]), 8120. The values for the z-score in test [2] (setting [9]) and in test [2] (setting [10]) were -0.518 (inactive) and 0.382, respectively.
With `N#Cc1cnn(-c2ccc(Cl)cc2)c1N`, the fold change was 0.852 (inactive) in test [1] (stronger effect = lower value) and 1.03 in test [1] (setting [6]). Moreover, the cell count in test [1] (setting [7]) is 8030; in test [1] (setting [8]), 9420. Further, the z-score in test [2] (setting [9]) is -0.167 (inactive); in test [2] (setting [10]), -0.085; in test [3], 0.29 (inactive).
As for `Fc1cc(F)c2c(c1)[C@H]1C=CC[C@@H]1C(c1cccnc1)N2` (some centres not stated), the fold change in test [1] (setting [5]) was 0.966 (inactive); in test [1] (setting [6]) it was 0.287. Moreover, the results for the cell count in test [1] (setting [7]) and in test [1] (setting [8]) were 1650 and 1710, respectively. In addition, the z-score in test [2] (setting [9]) was 1.16 (inactive); in test [2] (setting [10]), 0.671.
